# IL-1B inflam inh = inflammasome signaling inhibition, IL-1 beta readout; THP-1 LPS/ATP IL-1B secretion, AlphaLISA, 16 h; active compounds read low; activity change, % at 57.5 µM; actives 4.7% (n = 360,000); AID 743279; in the data active = activity change below about -50%; inconclusive = mostly about -30% to -49%; note: % is set by controls: 0 for no effect and ±100 for the full control effect
#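 Secreted IL-1B measured by AlphaLISA bead assay after 16 h compound exposure of THP-1 cells; compounds (final up to 57.5 uM) added 1 h before LPS (250 ng/mL) and ATP (1.25 mM) stimulation; lower signal means less secretion.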
# TDP1 block = blocks human tyrosyl-DNA phosphodiesterase 1; Q9NUW8; recombinant TDP1, AlphaScreen DNA substrate cleavage; Potency, µM (top dose mostly 130 µM), for the others: at the top dose activity change, negative = inhibition, most hits filed as inhibitors; actives 0.28% (n = 350,000); AID 485290; note: potency is the fitted concentration of half-maximal effect; % is set by controls: 0 for no effect and ±100 for the full control effect; nearly all actives have a fitted effect of over 40% in size
# Target sequence (Q9NUW8 whole entry, looked up): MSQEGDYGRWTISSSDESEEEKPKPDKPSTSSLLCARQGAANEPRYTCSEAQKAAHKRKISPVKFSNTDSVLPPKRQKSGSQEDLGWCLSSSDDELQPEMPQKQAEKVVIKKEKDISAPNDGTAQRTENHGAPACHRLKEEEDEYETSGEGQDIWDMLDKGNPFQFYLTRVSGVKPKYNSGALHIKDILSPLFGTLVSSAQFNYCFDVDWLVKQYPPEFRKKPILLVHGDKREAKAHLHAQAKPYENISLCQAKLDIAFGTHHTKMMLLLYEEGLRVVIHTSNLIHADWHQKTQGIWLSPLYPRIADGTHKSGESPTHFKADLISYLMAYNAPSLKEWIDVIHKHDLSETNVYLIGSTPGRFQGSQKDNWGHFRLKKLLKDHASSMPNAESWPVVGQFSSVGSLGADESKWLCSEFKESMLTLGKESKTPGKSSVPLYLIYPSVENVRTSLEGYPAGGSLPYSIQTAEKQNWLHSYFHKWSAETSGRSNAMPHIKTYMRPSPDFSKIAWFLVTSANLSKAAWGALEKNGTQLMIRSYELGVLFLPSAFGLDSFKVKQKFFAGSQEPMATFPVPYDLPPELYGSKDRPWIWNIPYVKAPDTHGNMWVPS
#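 Steps: enzyme plus compound, 15 min RT; add biotin/phosphotyrosine-FITC oligonucleotide (15 nM final), react 5 min; add donor/acceptor beads (10 ug/ml final), 10 min; read AlphaScreen. Tdp1 at 1 nM final.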
# TGFb inhibitor = blocks TGF-b signaling | Potency, µM (titrated, usually from 46.1 µM), for the others: at the top dose activity, negative = inhibition, actives largely listed as inhibitors | HepG2 CAGA-GFP TGF-b/SMAD3 reporter, GFP fluorescence, 18 h; TGF-beta stimulated, 500 pg/mL final | actives 1.2% (n = 410,000); note: potency is the fitted concentration of half-maximal effect; % is set by controls: 0 for no effect and ±100 for the full control effect; nearly all actives have a fitted effect of over 65% in size
#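 First, reporter cells (HEPG2 CAGA-GFP) rested 2 h at 37 degrees C. Next, compounds were pinned in and TGF-beta added to 500 pg/mL final. After 18 h, GFP was imaged per cell and summed per well.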
# HepG2 viability = kills HepG2 cells in TGF-b inhibitor counter-screen; HepG2 CAGA-GFP viability, ATP luminescence, 18 h; Potency, µM (highest dose often 46.1 µM), inactives show at the top dose activity change, negative = cytotoxicity, actives largely listed as cytotoxic; actives 0.76% (n = 410,000); note: potency is the fitted concentration of half-maximal effect
#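 CellTiter-Glo luminescence gave cytotoxicity after 18 hours at 37 degrees C. The cells were HepG2 CAGA-GFP in 1% FBS DMEM, stimulated with 500 pg/mL TGF-beta after compound addition. %Activity was normalised to no-cell wells (complete cell-killing) and DMSO (no toxicity), and curves were fitted and classified.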
# DT40 TDP1 no CPT = qHTS for Inhibitors of human tyrosyl-DNA phosphodiesterase 1 (TDP1): qHTS in cells in absence of CPT | AID 686978, 2013 | DT40 Tdp1-/- hTDP1 cells, no CPT, ATP luminescence, 48 h | Potency, µM (top dose mostly 46.2 µM), without a hit: top-dose activity change, negative = growth inhibition, usual class: inhibitors | actives 15% (n = 420,000); note: potency is the fitted concentration of half-maximal effect; % is set by controls: 0 for no effect and ±100 for the full control effect; nearly all actives have a fitted effect of over 55% in size
#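 DT40 Tdp1-/-;hTDP1 cells, no CPT (DMSO vehicle only), 400 cells/well; compounds pin-transferred; ≥48 hr, 37 °C; CellTiter-Glo 30 min RT dark, luminescence read.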
# TDP1 cell CPT = growth inhibition of DT40 Tdp1-/-;hTDP1 cells with camptothecin (screen for TDP1 inhibitors); Potency, µM (top dose mostly 46.2 µM), without a hit: at the top dose activity change, negative = growth inhibition, hits mostly inhibitors; chicken DT40 Tdp1-/-;hTDP1 cells + 20 nM CPT, ATP luminescence, 48 h; actives 12% (n = 420,000); note: potency is the fitted concentration of half-maximal effect; % is set by controls: 0 for no effect and ±100 for the full control effect; nearly all actives have a fitted effect of over 55% in size
#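 Chicken DT40 Tdp1-/- cells complemented with human TDP1, 400 cells/well, exposed to compounds plus 20 nM camptothecin for at least 48 h at 37 C; viability read as ATP content by CellTiter-Glo luminescence.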
# * marks the source's active call; other numbers are inactive results; ? = inconclusive; · = not tested or not shown; [ ] = another dose, or the depositor's remark. Most compounds without a hit are left out; they make up all but 19% or so of the library. Unless noted, calls come from the whole dose curve; as a rule, active = well fitted curve in the direction sought with a large enough effect; inconclusive = small, poorly fitted or top-dose-only effect, or another doubt; inactive = no such curve, though single readings can be large; an effect the other way counts as inactive or inconclusive.
SMILES,IL-1B inflam inh,TDP1 block,TGFb inhibitor,HepG2 viability,DT40 TDP1 no CPT,TDP1 cell CPT
O=C1CS(=O)(=O)C2(C(=O)N(Cc3ccccc3)c3ccccc32)N1c1ccccc1 (configuration not stated),·,2%,25%,0%,-11%,-10%
O=C(CSc1nc(C(F)(F)F)cc(=O)[nH]1)N1CCCC1,9,1%,4%,2%,-11%,-8%
CCOC(=O)c1ccc(N2Cc3ccccc3C2=NC(=O)c2cccs2)cc1,61,0%,-9%,-2%,?,18µM*
CC(=O)Nc1ccc(Oc2ccc([N+](=O)[O-])cc2Cl)cc1,-73*,0%,?,-21%,?,10µM*
CCNc1ccc(C(=O)N/N=C/c2c(C)nn(-c3ccccc3)c2N2CCCC2)cc1[N+](=O)[O-],18,3%,0%,0%,?,18µM*
CC(NC(=O)C1CCN(c2nc3ccccc3nc2C(F)(F)F)CC1)c1ccccc1 (configuration not stated),·,-5%,?,2%,?,-24%
CN(C)S(=O)(=O)c1ccc(NC(=O)COC(=O)C2CC3CCCC(C2)C3=O)cc1 (configuration not stated),4,2%,22%,5%,6%,-4%
CC[C@@H]1C(c2ccc(F)cc2)=NN(c2ccccc2)[C@H]1C(=O)N1CCOC1=O,-29,-6%[56.1 µM],?,-12%,-9%,-1%
Cc1nn(Cc2noc(C(=O)NC(C)c3ccccc3)n2)c(C)c1Br (configuration not stated),·,5%,-25%,-32%,-25%,?
CCNC(=S)Nc1cc(C)ccn1,-16,8%,-14%,1µM*,8%,10%
CCOC(=O)C1CCN(CCCSc2ccc(C)cc2)CC1,3,·,-4%,-14%,-4%,-8%
CCOc1ccccc1NC(=O)C(=O)N/N=C/c1cc(Br)ccc1O,115,0%,-13%,-5%,10µM*,?
COc1ccc(CNC(=O)CCS(=O)(=O)c2cc3c4c(c2)CCN4C(=O)CC3)cc1OC,·,5%,-14%,-27%,3%,-4%
Cc1cc(C)nc(SCC(=O)N/N=C/c2cccc([N+](=O)[O-])c2)n1,6,-3%,2%,1%,23µM*,18µM*
CC(C)(C)N1C(=O)c2ccc(C(=O)Nc3ccc(O)cc3)cc2C1=O,?,6%,0%,-15%,16µM*,?
CC1CC(=O)Nc2cc([N+](=O)[O-])ccc2N1 (configuration not stated),58,·,?,2%,-2%,4%
Cc1ccc(-n2nnc(-c3nsc(NC(=O)c4ccc(C)c(C)c4)n3)c2C)cc1,·,8%,-7%,-12%,13µM*,13µM*
COc1ccc(CCC(=O)Nc2cccc(S(=O)(=O)N3CCOCC3)c2)cc1OC,-11,-3%,5%,-5%,?,15µM*
CCCCCOc1ccc(NC(=O)Cn2c(-c3nonc3N)nc3ccccc32)cc1,·,9%,1%,-13%,-19%,?
CCN1CCN(c2cc(C)c3cc(NC(=O)c4ccc5c(c4)OCO5)ccc3n2)CC1,20,5%,-25%,-51%,15µM*,12µM*
COCCn1c(SCC(=O)NCC(c2ccccc2)N(C)C)nc2sc3c(c2c1=O)CCC3 (configuration not stated),-8,·,8%,5%,-18%,-6%
COc1cc(-c2cnc3c(NC=O)cc(-c4cccc(C(F)(F)F)c4)cn23)cc(OC)c1OC,24,·,?,-47%,5.2µM*,5.8µM*

# Assay outcomes as filed in PubChem.
